# Data published in PubChem BioAssay (NCI).
# Compounds without any hit were thinned out: in the full panel of roughly 83,000, 20% have a hit.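 Plates (96-well) were seeded with cells, treated with compound at one concentration, and incubated for 48 hours before percent growth was determined.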 Values without a mark were called inactive. Activity calls are given as the source filed them. The calls were made as follows: active = growth percent below 10; inactive = the rest.
# System: MDA-MB-468 breast
# Experiment: NCI-60 one-dose screen, 48 h (100 = growth as untreated, 0 = no growth, -100 = all killed)
# Conditions: 10 µM unless noted
row,SMILES,growth
1,CN1C(=O)N(C)C2NC(N/N=C/c3ccccc3)=NC21 (configuration not stated),95.9%
2,C[Se]C(=O)CC1=C2C=C(F)C=CC2/C(=C\c2ccc(S(C)=O)cc2)C1C (configuration not stated),-46.2% (active)
3,O=C(O)c1cc2ccccc2cc1Nc1ccccc1,102%
4,COc1cccc(/C=N\Nc2ccc([N+](=O)[O-])cn2)c1O,26.4%
5,Clc1ccc(-c2cc(-c3ccccc3)nc(N3CCN(CCCNc4ccnc5cc(Cl)ccc45)CC3)n2)cc1,-34% (active)
6,O=C1c2c(c3c4ccccc4n(CCCCCCBr)c3c3[nH]c4ccccc4c23)C(=O)N1O,-3.78% (active)
7,O=C1NC(=O)/C(=C\c2ccncc2)N1,102%
8,O=Cc1c[nH]c2ccc(NC(=O)OCc3ccccc3)cc12,109%
9,O=[N+]([O-])C1C(c2ccccc2)C12c1ccccc1-c1ccccc12 (configuration not stated),-26% (active)
10,Cc1[nH]c(-c2ccc3cc[nH]c3c2)c2c1C(=O)CCCC2,15.8%
11,CC1(C)CC[C@]2(C(=O)O)CC[C@]3(C)C(=CCC4[C@@]5(C)C[C@@H](O)[C@@H]6OC(c7ccccc7O)OC[C@@]6(C)C5CC[C@]43C)C2C1 (some centres not stated),69.4%
12,Cc1nn(-c2ccccc2)c(Oc2ccccc2)c1/C=N/NC(=O)Cn1c(=O)sc2ccccc21,13.7%
13,O=c1c2cc(-c3ccc(F)cc3F)ccc2n(O)c(=O)n1-c1cccc(C(F)(F)F)c1,-0.858% (active)
14,CCn1c(SCC(=O)N/N=C(\C)c2ccc(Cl)cc2)nc2c1c(=O)n(C)c(=O)n2C,96.6%
15,O=C1c2ccccc2C(=O)N1/N=C/c1ccc2c(c1)OCO2,103%
16,O=C([C@H]1C[C@H]1c1ccc(S(F)(F)(F)(F)F)cc1)N1CCN(c2cc(Cl)ccc2C(F)(F)F)CC1,58.9%
17,NS(=O)(=O)c1ccc(Br)cc1,102%
18,CNc1ncc2cc(-c3cc(NC(=O)NCCC(C)(C)C)c(F)cc3C)c(C)nc2n1,52.7%
19,CC(C)(C)NC(=O)C(OC(=O)C1CCc2cc(F)ccc2O1)c1ccccc1Cl (configuration not stated),105%

row,SMILES,growth
1,CCCc1nc2ccccn2c1Nc1ccc(C(=O)NO)cc1,87.9%
2,CO[C@H]1C[C@@H]2CC[C@@H](C)[C@@](O)(O2)C(=O)C(=O)N2CCCC[C@H]2C(=O)O[C@H]([C@H](C)C[C@@H]2CC[C@@H](OP(C)(C)=O)[C@H](OC)C2)CC(=O)[C@H](C)/C=C(\C)[C@@H](O)[C@@H](OC)C(=O)[C@H](C)C[C@H](C)\C=C/C=C/C=C/1C,39.9%
3,O=C(NCCNc1nccc(-n2ccc3cccnc32)n1)c1ccc(C(F)(F)F)cc1,110%
4,Nc1nc2nnc(-c3ccccc3)c(-c3ccccc3)n2n1,99.9%
5,CC(C)OC(=O)NNC(=O)c1ccncc1,118%
6,CC[C@H](Nc1ncnc2nc[nH]c12)c1nc2cccc(NCc3ccc(C(=O)NO)nc3)c2c(=O)n1-c1ccccc1,11.1%
7,COc1ccc(CC(C)=C(c2ccc(OCCN3CCCC3)cc2)c2ccc(OCCN3CCCC3)cc2)cc1,-85.2% (active)
8,C=C1C[C@H](O)[C@H](Br)C(C)(C)[C@@]12CCC(C)=C(Cl)C2,-28.3% (active)
9,Cc1cccc(Cl)c1NC(=O)c1cnc(Nc2cc(N3CCOCC3)cc(N3CCOCC3)c2)s1,-8.47% (active)
10,COc1ccccc1CNc1c2ccccc2nc2ccccc12,28.3%
11,CCn1cc(C(=O)N/N=C/c2cccc(F)c2)c(=O)c2cc(F)c(N3CCNC(C)C3)c(F)c21 (configuration not stated),71.6%
12,COC(=O)c1ccc2[nH]c(O)c(C(=Nc3ccc(N(C)C(=O)CN4CCN(C)CC4)cc3)c3cccc(OC)c3)c2c1,37.3%
13,COc1cc(/C=C/C(=O)c2c(-c3ccc(F)cc3)nc3sc(C)nn23)cc(OC)c1OC,23.9%
14,Nc1c(C(=O)Nc2cccc(Cl)c2)sc2nc3c(cc12)C(O)CCC3 (configuration not stated),39.5%
15,Clc1ccc(-c2nnc(-c3cccc4ccccc34)o2)cc1,19.1%
16,COc1cc2c(Nc3ccc(Br)cc3F)ncnc2cc1OCC1CCN(C)CC1,-23.3% (active)
17,C=CC[n+]1c(/C=C/C=C2\N(C)c3ccccc3C2(C)C)sc2ccc(OC)cc21,-5.71% (active)
18,O=C(O)CN1C(=O)C=CC1=O,104%
